In the OligoGym collection one finds sensor-assay potency score (higher = more potent) data, which are given here for 38 sequences.
Further: reference of the scale not given here.

One test has as its target NAA35. The test is described as follows: pooled miR-30 sensor sort-seq; sequence = guide strand. Conditions: shRNA.
ATATATGTAATAGTACTCGTGC yielded a sensor-assay potency score (higher = more potent) of 0.454.

As for TTATTATATAGGTAGCACTTGG, the sensor-assay potency score (higher = more potent) is -0.806.

On to TTATTCTATCTATTAATCTTGC, for which the sensor-assay potency score (higher = more potent) is -0.493.

TAATTATTTTTGCATATCGAGG came in with a sensor-assay potency score (higher = more potent) of -1.65.

Take TTAATTCTCGACAAGCTTCTTC: the sensor-assay potency score (higher = more potent) turned out to be 0.731.

TTATATAGGTAGCACTTGGGGG had a sensor-assay potency score (higher = more potent) of -1.1.

As for TATATAGGTAGCACTTGGGGGA, the sensor-assay potency score (higher = more potent) is -0.0355.

Sequence TCTATTAACCTCATGGTCCGGG showed a sensor-assay potency score (higher = more potent) of 0.321.

TACTGCTAAACATTGTTGGTGT returned a sensor-assay potency score (higher = more potent) of 0.709.

TAGTTCACCATTTCTTCCCTTT: the sensor-assay potency score (higher = more potent) amounted to 0.00785.

On to TATGTAATAGTACTCGTGCATA, for which the sensor-assay potency score (higher = more potent) is -1.06.

TTATTTTTGCATATCGAGGGAA: the sensor-assay potency score (higher = more potent) amounted to 0.0226.

The next test has as its target NAALADL1. Described as above. To be noted: shRNA.
Consider TAGACGCTCACATTCACCTGGC, for which the sensor-assay potency score (higher = more potent) turned out to be 0.571.

Take TTACAGAGCAGGTCTCTTGCAT: the sensor-assay potency score (higher = more potent) was -0.148.

In turn, TACAGAGCAGGTCTCTTGCATC displayed a sensor-assay potency score (higher = more potent) of -0.894.

TTGAGGGGCAGGAAGAAGCTGT yielded a sensor-assay potency score (higher = more potent) of -0.568.

As for TTCCCATACAGCACGTAGCGAT, the sensor-assay potency score (higher = more potent) is -0.768.

Take TCTCACTGTAGTCACTGACTTT: the sensor-assay potency score (higher = more potent) is -1.01.

For TTGTCGTAGATGCTCAGGTCGC, the sensor-assay potency score (higher = more potent) is -1.1.

Consider TTGATGTCGGCAGGGTCTGTGT, for which the sensor-assay potency score (higher = more potent) is -1.45.

Sequence TCTGTGTACACCAGCACCCCAG yielded a sensor-assay potency score (higher = more potent) of -1.23.

Sequence TTCTGCAGTGTTGATATGCGTT displayed a sensor-assay potency score (higher = more potent) of -0.417.

A further test concerns the target NAGA. The test is described as above. Conditions: shRNA.
TCATATATCACAGACCCGGTGA yielded a sensor-assay potency score (higher = more potent) of -0.0849.

For TTCGATGAGAGATTTTTCCTTG, the sensor-assay potency score (higher = more potent) is 0.59.

The sequence TTTTCCTTGTGAATCCTGCGTC returned a sensor-assay potency score (higher = more potent) of 0.331.

Consider TTGTCCAGTGTGGTGCCTGGGT, for which the sensor-assay potency score (higher = more potent) was -0.646.

On to TTGATGATCACTGTGAAGTTGG, for which the sensor-assay potency score (higher = more potent) worked out at 0.614.

As to TTGAGCATGTCTACCTTCCACT, the sensor-assay potency score (higher = more potent) was -1.03.

TTGTCCAGCATCAGCACCTGGG yielded a sensor-assay potency score (higher = more potent) of -0.84.

As for TTCGAAAACTTCCAAATCCTGA, the sensor-assay potency score (higher = more potent) is -0.213.

As to TTGCTCAGCAACGTCTGTGGGG, the sensor-assay potency score (higher = more potent) was -0.463.

TGAAGTTGGTTTCATCTCGGAG yielded a sensor-assay potency score (higher = more potent) of -0.453.

TTGGACAGGGCATAGAACCTGG showed a sensor-assay potency score (higher = more potent) of -0.532.

TTGATTTTGATCATGAGTGGAT had a sensor-assay potency score (higher = more potent) of 0.182.

The target of the next test is NAGPA. The test is described as above. Conditions: shRNA.
TGTCTCGTCACACTCTGTGGCT returned a sensor-assay potency score (higher = more potent) of -0.832.

The sequence TTCATGCGGAAGAAGCCGCCGT had a sensor-assay potency score (higher = more potent) of -0.589.

For TGTGTCTCGTCACACTCTGTGG, the sensor-assay potency score (higher = more potent) was -1.05.

TCGTTGATGTAGATGCTTCCAT showed a sensor-assay potency score (higher = more potent) of -0.346.
